# Measurements taken from PubChem BioAssay AID799 (SRMLSC, 2007).
# The whole screen tested about 140,000 compounds, of which about 840 (0.6%) were called active. What follows is part of a selection rich in actives, with near analogues and random picks from the rest. A number with no mark means an inactive call.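 How the source made its calls: active means viability gain under doxorubicin at or above a set limit, the compound median plus 3 SD (cut at about 4.7% in these data); inactive means the rest.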
# Test: H69AR viability gain despite doxorubicin, primary screen, MRP-1 activator project, H69AR cells, CellTiter-Glo (AID 799);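 further: MRP-1 overexpressing cells given doxorubicin 25 µM after compound pretreatment; 18-22 h compound pretreatment then 72 h with doxorubicin before readout; 0% = doxorubicin-only wells and 100% = vehicle-treated cells without doxorubicin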
# Details: viability rescue, at 10 µM, hits give high values
row,SMILES,viability increase
1,O=C(O)c1cccc(N=NN2CCCCCC2)c1,-1.92%
2,C/C(=N/NS(=O)(=O)c1ccccc1)c1ccc(NC(=O)C(F)(F)F)cc1,-0.61%
3,Cc1cccc2cc(CN(Cc3cccs3)C(c3nnnn3C3CCCC3)C(C)C)c(=O)[nH]c12 (centres undefined),-3.53%
4,Cc1[nH]n(-c2ccccc2)c(=O)c1/C=N/NC(=O)c1ccoc1C,-1.54%
5,COc1ccc(NS(=O)(=O)c2ccc(NC(=S)NC(=O)/C=C/c3ccc(C)cc3)cc2)nn1,-3.16%
6,Cc1ccc(CSCC(N)C(=O)O)cc1 (centres undefined),1.44%
7,Cc1ccc(C2C3=C(Nc4[nH]n(-c5ccccc5)c(=O)c42)c2ccccc2C3=O)cc1 (centres undefined),-0.43%
8,Cn1c(=O)c(Sc2ccc(Cl)cc2)c(O)c2ccccc21,-2.5%
9,Cc1cc(C)cc(C(=O)N2CCN=C2SCc2ccc([N+](=O)[O-])cc2)c1,-4.17%
10,Cc1cccc(CC(=O)N2CCN=C2SCc2ccc([N+](=O)[O-])cc2)c1,-3.9%
11,COc1ccc(/C=C/C(=O)Nc2ccc3c(c2)OCCO3)cc1OC,-2.17%
12,CCN(CC)c1ccc([N+](=O)[O-])cc1C(=O)O,0.59%
13,CCOc1ccc(OCC)c(-c2c(=O)n(OCc3ccc(Cl)cc3)c3ccccc3[n+]2[O-])c1,7.22% (active)
14,CCn1cc(/C=C2/SC(=S)NC2=O)c(C)n1,-3.74%
15,COc1ccc(-n2ncc3c(N4CCCc5ccccc54)ncnc32)cc1,10.8% (active)
16,O=C(COc1ccc2oc3c(c2c1)CCCC3)Nc1ccccn1,5.27% (active)
17,Cc1cccc(C(=O)Nc2ccc(CC(=O)O)cc2)c1,-0.27%
18,O=C(N/N=C/c1ccc(Br)o1)c1cncc(Br)c1,-1.78%
19,Cc1cccc2cc(CN(Cc3cccs3)C(=S)NCc3ccco3)c(=O)[nH]c12,5.98% (active)
20,O=c1cc(CN2CCN(c3cccc(Cl)c3)CC2)c2cc3c(cc2o1)CCCC3,6.01% (active)
21,CCOC(=O)NC(=O)CSc1nnc(SCCC(=O)O)s1,1.73%
22,Clc1cccc(CN2COc3c(cc(Cl)c4cccnc34)C2)c1,-5.22%
23,Cc1ccc(CN2C(=O)N/C(=C/c3cc(C)n(-c4ccccn4)c3C)C2=O)cc1,2.22%
24,Cc1ccc(OCc2nnc(SC3CCc4ccccc4C3=O)n2C)cc1 (centres undefined),7.21% (active)
25,COc1ccc(N2C(=O)C(CC(=O)Nc3ccc(F)cc3)N(CCc3cccs3)C2=O)cc1 (centres undefined),5.39% (active)

row,SMILES,viability increase
1,Cc1ccc(-c2c(C)n([O-])c3c([n+]2=O)CCC3)cc1,-0.22%
2,Cc1ccc(C(=O)NC(C)c2ccccc2)cc1Br (centres undefined),2.53%
3,Cc1ccccc1N/C(SCc1ccc(Cl)cc1)=C(/C#N)C(N)=O,-2.62%
4,CCOC(=O)C(NC(=O)CC(C)C)(Nc1sc2c(c1C(N)=O)CCCC2)C(F)(F)F (centres undefined),-2.1%
5,CN(C(=O)c1c(Cl)cnn1C)C12CC3CC(CC(C3)C1)C2,-1.48%
6,COc1cccc(C2SCC(=O)N2c2cccc(C)c2)c1OC (centres undefined),-1.69%
7,Cc1ccc(C(C[N+](=O)[O-])c2c(C)cc3ccccn23)cc1 (centres undefined),-4.62%
8,COC(=O)c1onc(-c2c(OC)cc(OC)cc2OC)c1C(=O)OC,1.1%
9,Cc1c(CCO)sc[n+]1CC(=O)OC12CC3CC(CC(C3)C1)C2,-0.72%
10,COC(=O)CN1C(=S)N(c2ccccc2)C(=O)C1CC(=O)Nc1ccc(Cl)cc1 (centres undefined),-1.37%
11,O=C(NCc1ccco1)C1CCCN(S(=O)(=O)c2cnc[nH]2)C1 (centres undefined),-1.18%
12,CCC1(C)Cc2c(sc3nc(SC)nc(N)c23)CO1 (centres undefined),-0.12%
13,CN(Cc1cccs1)C(=O)Cc1c[nH]c2ccccc12,-2.21%
14,CC(=O)Cc1nsc(NC(=O)c2ccc(COc3ccc(C)cc3)o2)n1,-0.06%
15,CCC1(C)Cc2c(sc3nnn(CC(=O)Nc4ccc(Cl)cc4)c(=O)c23)CO1 (centres undefined),9.27% (active)
16,CSCCC(NC(=O)c1cc([N+](=O)[O-])cc([N+](=O)[O-])c1)c1nc2ccccc2[nH]1 (centres undefined),-3.92%
17,COc1ccc(-c2nn(-c3ccccc3)cc2C(=O)Nc2nc(CC(C)=O)ns2)cc1,6.77% (active)
18,CSCCC1NC2(C(=O)Nc3ccc(Cl)cc32)[C@@H]2C(=O)N(C3CCCC3)C(=O)[C@H]12 (some centres undefined),-3.72%
19,CC(C)CNC(=O)C(=O)Nc1ccc(N(C)C)cc1,0%
20,COC(=O)c1ccccc1NC(=O)CSc1ccccn1,-0.18%
21,CC(C)(C)N(Cc1ccccc1)C(=O)COC(=O)CCc1c[nH]c2ccccc12,-1.32%
22,O=C1N/C(=C/c2cccn2-c2ccccc2)C(=O)N1c1cccc(Cl)c1,-0.22%
23,Cc1ccc(C(=O)Cc2nnc(C)s2)cc1,-2.89%
24,Clc1ccc(COn2c(-c3ccc(Cl)cc3Cl)nc3ncccc32)cc1,-3.46%
